Bioassay records deposited in PubChem BioAssay by several laboratories.
EBV LMP1 NFkB = reduces LMP1-driven NF-kappaB luciferase signal; 350,000 tested, 0.69% active; inhibition, % at 12.5 µM; LMP1-induced NF-kappaB luciferase reporter cells, luminescence; in the data active = inhibition above about 41%; inconclusive = no clear call, values can overlap the other calls;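 also: 0% = neutral control wells and 100% = reference inhibitor control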
TRPM1 prom inh = reduces MITF-dependent TRPM1 promoter luciferase signal; SK-MEL-5 TRPM1 promoter luciferase, 24 h; inhibition, % at 12.5 µM; 330,000 tested, 0.83% active; AID 488899;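 active = mean inhibition across replicates of 60% or more, whatever share of single replicates reaches that level; inconclusive = some that reach 60%, reason not given; inactive = mean inhibition across replicates below 60%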
HIF-2a inh = inhibitors of HIF-2a. inhibition, % at 18.8 µM. 786-0 RCC cells HIF-2a reporter, luciferase luminescence, overnight. 360,000 tested, 0.72% active. AID 624352;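 active = inhibition of the luminescence signal of 40% or more relative to plate controls, in a single-dose primary screen at 18.75 µM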
PAX8 inh HTS = inhibitors of PAX8 transcriptional activity in RMG-I cells; RMG-I TPO-luciferase reporter, SteadyGlo, 24 h; 360,000 tested, 1.2% active; AID 652154; inhibition, % at 12.6 µM;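 active = mean replicate inhibition at least 60% with every replicate also reaching 60%; inconclusive = only one of the two criteria is met; inactive = mean below 60% and not all replicates reaching 60%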;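 also: luciferase light reporting Pax8 driven TPO promoter activity; plate controls were median of neutral control wells for no effect and mitoxantrone controls for full effect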
Peg3 promoter = inhibitors of Peg3 promoter; HeLa PEG-Prom luciferase reporter, luminescence, overnight; inhibition, % at 20 µM; 360,000 tested, 1.7% active;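 active = inhibition of at least 50% at 20 µM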
Shn3 3UTR inh = Schnurri-3 reporter inhibition in Clone20 osteoblasts. Clone20 osteoblast Shn3 3'UTR firefly luciferase, 24 h. inhibition, % at 12.5 µM. 360,000 tested, 0.52% active;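 active = mean inhibition of at least 75% with every replicate also reaching 75%; inconclusive = mean inhibition at least 75% but some replicate below; inactive = mean inhibition below 75%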;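 also: 0% = median of neutral control wells and 100% = pilot-screen positive control compound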
* hit, by the source's call; ? = inconclusive; · = not tested or not shown. In the library only some 2.8% were active in any assay of this set; here they are far more common.

SMILES | EBV LMP1 NFkB | TRPM1 prom inh | HIF-2a inh | PAX8 inh HTS | Peg3 promoter | Shn3 3UTR inh
CC1CCCC=CC2CC(OC(=O)CN(C)C)CC2C(O)C=CC(=O)O1 (stereo not given) | -91 | 76* | 37 | 115* | 55* | 63
CC(C)N(CCC(=O)c1ccc2ccccc2c1)Cc1ccccc1 | 7 | 0 | -15 | 39 | 27 | 94*
CC(C)CC#Cc1ccc([C@@H]2[C@H]3CN(C(=O)Nc4ccccc4)CCCCN3[C@H]2CO)cc1 | · | · | · | 74* | · | ·
C[C@@H]1CCCCO[C@@H](CN(C)Cc2ccc(C(F)(F)F)cc2)[C@H](C)CN([C@H](C)CO)C(=O)c2cc(NC(=O)Nc3ccc4c(c3)OCO4)ccc2O1 | · | · | · | 71* | · | ·
Cc1nc2ccccc2n1/N=C/c1ccc([N+](=O)[O-])s1 | -4 | 82* | -8 | 62* | 43 | 92*
COc1ccc(-n2nc(C(=O)NCC(=O)Nc3cc(OC)c(OC)c(OC)c3)c3ccccc3c2=O)cc1Cl | 37 | 16 | 6 | 81* | 44 | 67
Cc1cc(C)nc(/N=C(\N)Nc2ccc(OCCC(C)C)cc2)n1 | 16 | 65* | 3 | 24 | 107* | 64
CS(=O)(=O)N1[C@@H](CO)[C@@H](c2ccccc2)C12CN(Cc1cc(F)ccc1F)C2 | · | · | · | -6 | · | ·
O=C(O)c1ccccc1C(=O)Nc1ccc(Oc2cccc3ccccc23)cc1 | 24 | 73* | 78* | 26 | 20 | 6
CCCCNc1c(-c2ccc(-c3cccc(Cl)c3)cc2)nc2ccccn12 | -16 | -80 | -322 | -83 | -272 | -33
Cc1ccc(C)c(NC(=O)CN(C)C(=O)c2cccc(S(=O)(=O)N3CCN(Cc4ccccc4)CC3)c2)c1 | 15 | 11 | 17 | 39 | 21 | 87*
Cc1noc(C)c1S(=O)(=O)Nc1ccc2c(c1)C(=O)N([C@@H](C)CO)C[C@H](C)[C@H](CN(C)Cc1ccc(Cl)c(Cl)c1)OCCCC[C@@H](C)O2 | · | · | · | 48 | · | ·
COc1ccccc1NC(=O)Nc1nc(C(N)Cc2ccc(C(F)(F)F)cc2)cs1 (stereo not given) | · | · | 4 | -2 | 96* | 82*
CCN1CCCC1CNC(=O)c1ccc2c(c1)NC(=O)/C(=C\c1ccc(OC)c(OC)c1)S2 (stereo not given) | -28 | 87* | 21 | 10 | 40 | 1
CCCC(=O)Nc1ccc2c(c1)OC[C@@H](C)N(CCC(F)(F)F)C[C@H](C)[C@@H](OC)CN(C)C2=O | · | · | · | 4 | · | ·
COc1ccc(N2C(c3ccsc3)=Cc3cc4c(cc3C2c2c[nH]c3ccccc23)OCO4)cc1 (stereo not given) | · | · | -19 | 73* | · | ·
COCCNC(=O)NC12CC3(C)CC(C)(CC(C)(C3)C1)C2 | 57* | 10 | 5 | 21 | 6 | -10
C[C@@H]1CN([C@H](C)CO)C(=O)CCCn2cc(nn2)CO[C@@H]1CN(C)Cc1cccnc1 | · | · | · | -4 | · | ·
O=C(CCl)Nc1cc(-c2ccccc2)nn1-c1ccccc1 | -10 | 67* | -25 | · | 41 | 19
CCN(CC)S(=O)(=O)c1cc(OC)ccc1N=Nc1ccc(O)c2ncccc12 | -1 | 71* | 11 | 96* | 42 | 90*
COc1ccc(C(CCNCc2ccc(OC(C)C)cc2)C(C)C)cc1 (stereo not given) | · | · | -2 | 0 | 49 | 70
COc1ccccc1C#Cc1ccc2c(c1)O[C@H](CN(C)Cc1cccnc1)[C@H](C)CN([C@@H](C)CO)S2(=O)=O | · | · | · | 87* | · | ·
COc1ccc(-n2nc3c(N4CCC(C(=O)NCCc5ccco5)CC4)nnc(C)c3c2C)cc1 | 1 | 38 | 7 | 44 | 10 | 9
CO[C@@H]1CN(C)C(=O)c2ccc(NC(=O)C3CCCC3)cc2OC[C@@H](C)N(Cc2cccnc2)C[C@H]1C | · | · | · | 7 | · | ·
C[C@@H]1CN([C@@H](C)CO)C(=O)c2cccc(NC(=O)Nc3ccccc3)c2O[C@@H]1CN(C)C(=O)Nc1ccc2c(c1)OCO2 | · | · | · | -20 | · | ·
SMILES | EBV LMP1 NFkB | TRPM1 prom inh | HIF-2a inh | PAX8 inh HTS | Peg3 promoter | Shn3 3UTR inh
CCC(C)n1ncn(-c2ccc(N3CCN(c4ccc(OCC5COC(Cn6cncn6)(c6ccc(Cl)cc6Cl)O5)cc4)CC3)cc2)c1=O (stereo not given) | 91* | 14 | 24 | 3 | 21 | 80
O=C1CC(Sc2nnnn2-c2ccccc2)C(=O)N1c1cccc(Cl)c1 (stereo not given) | -7 | 16 | 40 | · | 116* | 90*
Cc1ccc(C)c(-c2cc(C(=O)Nc3cccc(C(=O)O)c3)c3ccccc3n2)c1 | -3 | 4 | -3 | 83* | 2 | 7
Cn1c(/C(C#N)=C/c2cccc(O)c2)nc2ccccc21 | -4 | -15 | -35 | -20 | -162 | -54
CCCc1nc2ccccc2c(C(=O)OCC(=O)Nc2cccc(S(=O)(=O)N3CCOCC3)c2)c1CC | 10 | 5 | 10 | · | 53* | 29
Cc1ccc(S(=O)(=O)N[C@@H]2CC[C@H](CCNC(=O)C3CCCCC3)O[C@H]2CO)cc1 | · | · | · | 17 | · | ·
C[C@@H]1CCCCO[C@H](CN(C)C(=O)Nc2ccccc2)[C@H](C)CN([C@H](C)CO)C(=O)c2cc(NS(C)(=O)=O)ccc2O1 | · | · | · | 7 | · | ·
CCS(=O)(=O)c1c([N+](=O)[O-])ncn1C | -4 | 8 | 13 | -3 | 60* | -15
CC(C)CC#Cc1ccc([C@H]2[C@H](CO)N3C(=O)CN(C(=O)c4ccc5c(c4)OCO5)C[C@@H]23)cc1 | · | · | · | 3 | · | ·
Cc1ccc2nc(C)cc(N/N=C/c3cccc(O)c3)c2c1 | -6 | -20 | -38 | 13 | -5 | 0
CCOc1ccc2c(C)nc(NC3=NC(C)(C)C=C(C)N3)nc2c1 | -5 | 9 | -4 | 12 | 40 | 10
O=c1cc(O)c2ccc(O)cc2o1 | -2 | 6 | 9 | · | 1 | 10
COC(=O)C[C@H]1C[C@@H]2c3cc(NS(=O)(=O)c4cccc(OC)c4)ccc3O[C@@H]2[C@H](CO)O1 | · | · | · | -13 | · | ·
CN1c2ccc(-c3ccc(F)cc3)cc2[C@H]2[C@H](CCN2C(=O)Nc2ccc(F)cc2)[C@H]1CO | · | · | · | 10 | · | ·
COc1ccc(-c2nc(-c3ccc(NC(=O)c4ccc(Br)o4)cc3)no2)cc1OC | 6 | 3 | -166 | · | 54* | 17
COc1cc(Cl)cc(/C=N\NC(=O)c2ccc3c(c2)OCO3)c1O | 31 | · | -26 | 42 | 26 | 88*
N#C[C@H]1[C@H](c2ccc(C#CC3CCCC3)cc2)[C@@H](CO)N1C(=O)Nc1ccc(F)cc1 | · | · | · | 88* | · | ·
O=C1C(=Cc2ccc(F)cc2)Cc2ccccc21 | · | · | -159 | -68 | -106 | -19
